# An excerpt weighted towards active compounds, which were near 3.3% of everything screened.
# M18AAP inhibitor: PfM18AAP inhibitors, malaria aminopeptidase, primary screen, biochemical, QFRET, recombinant enzyme; H-Glu-NHMec fluorogenic cleavage; inhibition, % at 7.35 µM; 290,000 tested, 1.2% active; AID 1822, 2009;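 active = inhibition above the campaign mean inhibition over all tested compounds plus 3 SD, cut at about 28% in these data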;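 note: 0% = plate median of test compound wells and 100% = 2 mM ZnCl2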
# PRMT1 FP inh: PRMT1 methyltransferase inhibitors, primary screen, biochemical, fluorescence polarization; 370,000 tested, 1.3% active; recombinant PRMT1, activity-based probe fluorescence polarization; inhibition, % at 2.79 µM; Protein arginine N-methyltransferase 1 (Homo sapiens), Q99873; AID 652257, 2013;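 active = inhibition above about 21% made by adding two undisclosed values, limit read from the data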
# MBD2 inh: inhibitors of MBD2 binding to methylated DNA, primary screen, biochemical, TR-FRET, DNA-binding domain, human | Methyl-CpG-binding domain protein 2 (Homo sapiens), Q9UBB5 | MBD2 binding to methylated oligonucleotide | inhibition, % at 4.4 µM | 370,000 tested, 0.31% active | AID 686964, 2013; in the data active = inhibition above about 13%
# PfG6PD inh: PfG6PD enzyme inhibitors, primary screen, biochemical, fluorescence intensity, uHTS | glucose-6-phosphate dehydrogenase-6-phosphogluconolactonase (Plasmodium falciparum 3D7) | PfGluPho enzyme, NADPH resazurin-diaphorase fluorescence | inhibition, % at 20 µM | 350,000 tested, 0.78% active | AID 504690, 2011;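 active = inhibition reaching at least a set limit at 20 µM in the primary screen, cut at about 59% in these data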;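 note: 0% = DMSO wells with substrate and 100% = DMSO wells lacking glucose-6-phosphate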
# UHRF1 MBD2 ctr: UHRF1 methylated DNA binding inhibitors, primary screen, counter-screen for MBD2 inhibitor project, biochemical, TR-FRET, human UHRF1, single concentration; UHRF1 binding to methylated oligo; inhibition, % at 4.4 µM; 370,000 tested, 0.75% active; AID 687016, 2013; in the data active = inhibition above about 21%;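 note: UHRF1 SRA domain binding a hemimethylated CpG hairpin DNA probe; 0% = median of test compound wells and 100% = reference inhibitor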
# Active calls of the source: *; x = not tested or not shown.
SMILES,M18AAP inhibitor,PRMT1 FP inh,MBD2 inh,PfG6PD inh,UHRF1 MBD2 ctr
CCCc1ccc2c(C)cccc2n1,x,-6,-5,x,1
O=C(Nc1ccc(N2CCCC2)cc1)c1cccc(Cl)c1Cl,4,0,-3,9,0
CC(C)CC(CCOCCO)NC(=O)OCc1ccccc1[N+](=O)[O-] (stereo not drawn),x,5,0,x,5
CCCCCCCCN1C(=O)[C@@H](CC(=O)NCc2cccc3ccccc23)C[C@@]2(C(=O)OC)C1=C[C@H](C(C)(C)C)O[C@@H]2C,x,7,-1,x,3
CSc1nnc(-c2ccco2)c(-c2ccco2)n1,12,59*,0,51,18
Cn1c(/C=C/c2ccc(Cl)cc2Cl)c([N+](=O)[O-])c(=O)n(C)c1=O,13,-5,-2,2,-1
CCCCN(C)c1nc(C)nc2c1nnn2Cc1ccccc1,x,1,-6,x,-4
Cc1ccc(NC(=S)NCC2CCN(C(C)c3ccccc3)C2)cc1C (stereo not drawn),-1,-3,1,-14,23*
COc1ccc(NC(=O)Cn2cc(C(C)=O)c3ccccc32)cc1,2,-3,-4,-3,94*
CCCCNS(=O)(=O)CC1NCc2cc(F)ccc21 (stereo not drawn),x,3,-1,x,0
Cc1c(C(=O)NCC2CCCO2)oc2ccc(Br)cc12 (stereo not drawn),x,-4,-2,-8,0
CCN(CC)c1ccc(C(=S)N2CCN(c3ccccc3)CC2)cc1,-30,1,7,26,21*
Clc1ccc2nc(CNc3nc(N4CCOCC4)nc4c3ncn4-c3ccsc3)[nH]c2c1,x,0,-7,x,-1
Cc1ccc(C(=O)NC(=S)Nc2ccc(-c3ccc(CO)o3)cc2)cc1,-10,16,4,7,-1
CCOc1ccc(-n2c(SCC(=O)Nc3cc4oc5ccccc5c4cc3OC)nnc2-c2cccc(Cl)c2)cc1,x,-11,-2,x,1
CCN(CC)c1ccc(NC(=O)c2ccc(NC(=O)C3CCCO3)cc2)c(C)c1 (stereo not drawn),31*,2,5,0,2
O=C(Nc1nncs1)c1cccnc1Cl,-8,1,10,-12,25*
COc1ccc([N+](=O)[O-])cc1NC(=O)C(C)N1CCCC1 (stereo not drawn),4,-6,0,9,49*
COc1cc2c(C(F)(F)F)c(-c3ccsc3)oc(=O)c2cc1OC,x,3,7,-17,21*
O=C(O)C1CC(c2ccc(F)cc2)=NO1 (stereo not drawn),-3,3,5,-2,27*
CNc1ccc(Br)cc(C(=O)/C=C/c2ccc(OC)cc2OC)c1=O,26,14,-1,37,-1
COc1ccc(C(CC(=O)c2ccccc2)C2CCCCC2=O)cc1 (stereo not drawn),0,-2,-5,3,2
N#CC1=C(N)SC(N)=C(C#N)C1c1ccnc2ccccc12,18,43*,-8,55,-3
COc1cc2cccc(OC)c(=O)c2c(O)c1OC,2,2,-9,-9,-6
COc1ccc(S(=O)(=O)N2CCCc3nc(-c4ccc(F)cc4)ccc32)cc1,x,-4,-4,x,-1
SMILES,M18AAP inhibitor,PRMT1 FP inh,MBD2 inh,PfG6PD inh,UHRF1 MBD2 ctr
O=[N+]([O-])c1c(NCCCO)cc(SCc2ccco2)c2nonc12,3,64*,7,28,35*
O=C1C(=Cc2ccco2)C(=O)c2ccccc21,4,35*,-2,12,0
CC(C)C[C@@H]1NC(=O)[C@@H]2CSCCS(=O)(=O)N2C1=O,x,-2,1,x,-4
CCOc1ccc(/C=C2\SC(=S)N(N3C(=O)C4CC4C3=O)C2=O)cc1 (stereo not drawn),31*,7,0,-4,-13
CCOc1ccc(/C=C2/SC(=O)NC2=S)cc1,18,13,-1,-8,-4
CC(C)C[C@@H]1COc2cccc(N3CCCC3)c2S(=O)(=O)N1C,x,-2,0,x,-3
CCc1c(C)[nH]c2c1C(=O)C(CN1CCOCC1)CC2 (stereo not drawn),x,5,-6,-2,3
COC(=O)c1ccc(NC(=O)CSC2=NCCN2)cc1,6,63*,1,-20,0
Cc1ccc(C2=NC(=O)/C(=C/c3cc(O)c(O)c(Br)c3)S2)cc1,48*,23*,38*,27,50*
COc1ccc(OC)c(CN2C(=O)c3ccnn3CC2(C)c2nnnn2C2CCCC2)c1 (stereo not drawn),x,-1,0,x,-3
O=C(Nc1ccc2c(c1)Cc1ccccc1-2)NC1CCCCN(Cc2ccc(Cl)cc2)C1=O (stereo not drawn),x,3,9,x,0
Cc1ccc(S(=O)(=O)N(C)C[C@H]2Oc3cc(C#CC4CCCC4)ccc3S(=O)(=O)N([C@H](C)CO)C[C@H]2C)cc1,x,1,5,29,22*
CCCC(=O)OC[C@H]1CN(C2CCCC2)S(=O)(=O)c2c(F)cccc2O1,x,-1,-1,x,-2
COC(=O)c1ccc(CN2CCCC(C(=O)Nc3cccc(-n4cccn4)c3)C2)cc1 (stereo not drawn),6,-2,1,2,-1
Clc1ccccc1CN1CCN(/N=C/C=C\c2ccco2)CC1,1,4,3,27,1
C/C=C/C=C\C(=O)Nc1cccc(C2=NOC3(C2)C[C@@H](C(N)=O)N(C(=O)c2cc([N+](=O)[O-])cc([N+](=O)[O-])c2C)C3)c1 (stereo partly drawn),x,24*,0,36,1
Cc1oc(-c2ccc(F)cc2)cc1-c1nn2c(-c3ccoc3C)nnc2s1,x,20,14*,13,40*
CC(C(=O)OCC(=O)Nc1ccc2c(c1)OCO2)N1C(=O)c2ccccc2C1=O (stereo not drawn),-1,-1,34*,9,19
CN(Cc1ccccc1)S(=O)(=O)c1ccc2c(c1)n(C)c(=O)c(=O)n2C,2,-1,8,-3,1

# Screens from PubChem.
